Results: PubChem BioAssay (EPA / NIEHS)
Active and inactive are the calls of the source. How the source made its calls: active means hit-call score of the fitted dose curve at least 0.9, where 1 is the maximum; inactive means score below 0.9.

Assay: CCTE_Shafer_MEA_acute_burst_number: CCTE's Neural Acute Assay for Single-Electrode Bursts, Shafer Lab (AID 2284013)
Protocol: CCTE_Shafer_MEA_acute assay is conducted using Axion Biosystems 48 well microelectrode array (MEA) plates and Maestro recording system. Each well of the MEA plate contains a grid of 16 microelectrodes embedded in the culture surface. Electrically active cells, such as neurons, can be cultured over the electrodes, and electrical activity in these cells can be recorded extracellularly. The spontaneous firing of neurons is captured from each electrode on a microsecond timescale providing both temporally and spatially precise data. […] The CCTE_Shafer_MEA_acute assay uses primary cultures of rat cortical neurons. As these cultures mature over time, neural networks develop functional activity and form cohesive networks in which electrical activity can be highly coordinated. Baseline 40-minute recordings are made on days post-plating 13 or 15, followed by a secondary 40-minute recording after chemical exposure.CCTE_Shafer_MEA_acute_burst_number is a component of the CCTE_Shafer_MEA_acute assay. It measures the total number of single-electrode bursts (temporally-clustered groups of action potential firing) during a recording in a microelectrode array (MEA) using Axion Biosystems Maestro 768 channel amplifier with the AxIS adaptive spike detector. The recordings before and after chemical treatment are used to calculate a percent change in the burst number in each well.Data from the assay component CCTE_Shafer_MEA_acute_burst_number was analyzed into 1 assay endpoint. This assay endpoint, CCTE_Shafer_MEA_acute_burst_number, was analyzed in the negative analysis fitting direction relative to DMSO as the negative control and baseline of activity. Using a type of functional reporter, gain or loss-of-signal activity can be used to understand electrical activity.
Spontaneous activity in the cortical cultures was recorded using an Axion Biosystems Maestro 768 channel amplifier and Axion Integrated Studios (AxIS) v1.8 (or later) software. The amplifier recorded from all channels simultaneously (gain = 1200 x; sampling rate = 12.5 kHz/channel): raw signals were filtered with a Butterworth band-pass filter (300-5000 Hz), which filters out slower local field potentials leaving only fast potentials, i.e., "spikes", arising from extracellular currents associated with action potentials (Pine 2006; Wheeler and Nam 2011). On-line spike detection of filtered signals was conducted with the AxIS adaptive spike detector, using a threshold of 8x the root mean squared (rms) noise on each channel. Any electrodes with rms noise levels greater than 5 uV were grounded (e.g., no data were recorded). Once grounded, an electrode was grounded for the duration of the experiment. All recordings were conducted at 37 C. Wells were deemed usable if on the day of the exposure >/= 10 electrodes were active (defined as >/= 5 spikes/min). On DIV 13 or 15, a minimum of three wells from one cortical culture preparation were treated with each compound (0.03-40 uM). Prior to recording baseline activity, each mwMEA plate was placed in the Maestro at 37 C and allowed to sit for 20 min while firing rates stabilized. Baseline activity (40 min) was recorded before the addition of each compound. An additional 40 min of spontaneous activity was recorded in the presence of each compound. Changes in network parameters relative to baseline were assessed following compound treatment.

SMILES | outcome | AC50
COc1cc(CNC(=O)CCCC/C=C/C(C)C)ccc1O | inactive | –
CN(C)CCC(c1ccc(Cl)cc1)c1ccccn1 (stereo unspecified) | inactive | –
COc1ccc(C(=O)c2ccccc2O)c(O)c1 | – | 3 nM (active)
CC1(C)S[C@@H]2[C@H](NC(=O)[C@H](N)c3ccccc3)C(=O)N2[C@H]1C(=O)O | inactive | –
CC(C)C1OCCN1CCOC(=O)NCCCCCCNC(=O)OCCN1CCOC1C(C)C (stereo unspecified) | inactive | –
CCC[Si](OC(C)=O)(OC(C)=O)OC(C)=O | – | 55.4 nM (active)
CNCCC(Oc1ccc(C(F)(F)F)cc1)c1ccccc1 (stereo unspecified) | – | 693 nM (active)
O=[N+]([O-])c1cc(S(=O)(=O)Nc2ccccc2)ccc1Nc1ccccc1 | inactive | –
C1CN(CCOCCN2CCOCC2)CCO1 | inactive | –
CC[N+](CC)(CC(=O)Nc1c(C)cccc1C)Cc1ccccc1 (tested in a mixture with another compound) | inactive | –
COc1ccccc1Oc1c(NS(=O)(=O)c2ccc(C(C)(C)C)cc2)nc(-c2ncccn2)nc1OCCO | inactive | –
CN(C)C(=O)C(CCN1CCC(O)(c2ccc(Cl)cc2)CC1)(c1ccccc1)c1ccccc1 | – | 283 nM (active)
CN(C)Cc1cc(C(C)(C)C)c(O)c(C(C)(C)C)c1 | inactive | –
NC(N)=Nc1nc(CSCCC(N)=NS(N)(=O)=O)cs1 | inactive | –
CC1(C)S[C@@H]2[C@H](NC(=O)[C@H](N)c3ccc(O)cc3)C(=O)N2[C@H]1C(=O)O | inactive | –
Cc1c(C(N)=O)cc([N+](=O)[O-])cc1[N+](=O)[O-] | inactive | –
